# FAS-TE inh: FAS thioesterase domain inhibitors, primary screen, biochemical, fluorescence intensity, uHTS | inhibition, % at 15 µM | hit rate 0.67% among 360,000 | recombinant FAS-TE, OMFH fluorogenic substrate, fluorescence endpoint;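 active = compounds whose normalised, plate-corrected inhibition of enzyme fluorescence in the single-dose primary screen is 50% or more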;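 also: 0% = DMSO with enzyme and 100% = substrate without enzyme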
# NR3A LBD binder: binders of NR3A ligand-binding domain, primary screen, biophysical, differential scanning fluorimetry, uHTS; Tm shift relative to glycine control, % at 25 µM; AID 1259313, 2017; NR3A LBD differential scanning fluorimetry, Tm shift; 0% = protein alone, 100% = glycine-bound protein; Glutamate receptor ionotropic, NMDA 3A (GRIN3A) ligand-binding domain; hit rate 2.5% among 340,000;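 active = melting temperature shift of at least 10% of the positive control shift, at one fixed dose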
# ADAM17 inh: ADAM17 inhibitors, primary screen, biochemical, QFRET; Disintegrin and metalloproteinase domain-containing protein 17 (Homo sapiens), P78536; recombinant ADAM17, EDANS/DABCYL FRET peptide cleavage; inhibition, % at 6.95 µM; hit rate 0.83% among 370,000;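 active = inhibition above the mean of compounds lying between control limits plus 3 SD, set per campaign, cut at about 8.5% in these data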;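 also: 0% = DMSO-only wells as the low control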
# ADAM10 inh: human ADAM10 inhibitors, primary screen, biochemical, QFRET, HTS | recombinant ADAM10, EDANS/DABCYL FRET peptide cleavage, 3 h | inhibition, % at 7 µM | hit rate 0.62% among 370,000 | AID 720582, 2013;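 active = inhibition above a per-campaign cutoff equal to the mean of compounds falling between control-based bounds plus 3 SD, cut at about 20% in these data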;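 also: 0% = DMSO wells while the 100% control is not disclosed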
# Target sequence (O14672 214-748 limits assumed): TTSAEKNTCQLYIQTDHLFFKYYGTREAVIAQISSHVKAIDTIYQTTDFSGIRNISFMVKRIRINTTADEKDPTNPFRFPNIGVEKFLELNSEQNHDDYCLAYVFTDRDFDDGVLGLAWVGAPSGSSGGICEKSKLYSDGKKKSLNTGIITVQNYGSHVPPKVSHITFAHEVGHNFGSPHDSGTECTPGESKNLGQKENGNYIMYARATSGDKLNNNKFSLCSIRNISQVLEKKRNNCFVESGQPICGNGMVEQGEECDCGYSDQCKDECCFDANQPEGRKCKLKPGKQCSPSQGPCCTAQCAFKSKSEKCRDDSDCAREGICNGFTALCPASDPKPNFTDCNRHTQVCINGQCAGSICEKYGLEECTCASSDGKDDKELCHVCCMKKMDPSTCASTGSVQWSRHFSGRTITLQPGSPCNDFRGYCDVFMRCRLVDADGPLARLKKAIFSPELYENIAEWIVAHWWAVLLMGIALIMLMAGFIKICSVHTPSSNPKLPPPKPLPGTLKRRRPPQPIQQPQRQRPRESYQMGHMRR
# sPLA2-III inh: human group III sPLA2 inhibitors, primary screen, biochemical, QFRET, BODIPY PC-A2 liposome substrate. Group 3 secretory phospholipase A2 (Homo sapiens), Q9NZ20. QFRET BODIPY PC-A2 liposome hydrolysis, fluorescence. inhibition, % at 12.2 µM. hit rate 0.56% among 370,000;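 active = inhibition above mean plus 3 SD of compounds lying within the high and low control bounds, cut at about 19% in these data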;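 also: 0% = median of test compound wells and 100% = no enzyme DMSO wells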
# Numbers without * were called inactive; · = not tested or not shown. In the library only some 4.3% were active in any assay of this set; here they are far more common.
SMILES,FAS-TE inh,NR3A LBD binder,ADAM17 inh,ADAM10 inh,sPLA2-III inh
COC(=O)[C@]12C[C@H](CC(=O)NCCCN3CCCC3=O)C(=O)N(Cc3ccco3)C1=C[C@H](C1CCCC1)O[C@@H]2C,·,·,-5,1,-2
COC(=O)c1ccc(NC(=S)NCCc2ccccc2C)cc1,15,29*,5,17,-21
Oc1[nH]c2ccccc2c1N=Nc1ccccn1,-3,1,-1,-5,5
C#CC[N+](C)(C)CCCCCCCC,-8,-2,-6,7,7
CC(C)n1nnnc1C1(C)CN(S(C)(=O)=O)CC(=O)N1Cc1cccc(C(F)(F)F)c1 (configuration not stated),·,·,0,3,3
COc1cccc(C(=O)Nc2cccc(C(=O)NCC(C)C)c2)c1,-12,13*,3,5,6
CCc1ccc([C@@H]2CC=C(C(=O)O)[C@H](c3ccc(C(C)(C)C)cc3)N2S(=O)(=O)c2ccc(C)cc2)cc1,54*,0,5,9,-33
CC(=O)Nc1ccc(S(=O)(=O)N2CCCN(S(=O)(=O)c3ccc(NC(C)=O)cc3)CC2)cc1,1,11*,2,4,-2
COc1ccccc1CCC(=O)Nc1cccc(S(=O)(=O)N2CCOCC2)c1,2,0,-2,1,3
O=C(Nc1cc(Cl)ccc1F)C1CCCN(c2nnc(-n3cccc3)s2)C1 (configuration not stated),·,·,1,3,-5
O=C1/C(=C/c2ccc(Br)cc2)Oc2cc(O)ccc21,-4,16*,-14,-23,-31
Cc1ccc(C(=O)CSc2ccccn2)cc1,-3,11*,2,8,-35
CCc1nc(Nc2ccncc2)c2oc3ccccc3c2n1,-7,2,-93,-271,4
CSc1nc2ccc(NC(=O)c3cccs3)cc2s1,6,20*,1,-5,-4
O=C(Nc1nnc([C@H]2C[C@H](O)[C@@H](CO)O2)s1)Nc1ccc(F)cc1F,-7,·,-3,-7,1
O=C1/C(=C\c2cc(Cl)c(O)c(Cl)c2)SC(=S)N1Cc1ccccc1,-133,-3,-2,1,-13
N=C1S/C(=C\c2cccc3ccccc23)C(=O)N1c1ccc(F)cc1,3,11*,-3,-3,-16
O=C(OC(C(=O)Nc1ccc(Cl)c(C(F)(F)F)c1)c1ccccc1)C1=COCCO1 (configuration not stated),30,13*,7,19,-32
CNC(=O)[C@@H]1CC=C[C@@H]2CCN(c3ccccc3)C(=O)[C@@H]21,·,·,-1,2,0
O=C(NC1CCCCC1)Oc1cc2oc(=O)sc2cc1Br,12,5,4,26*,0
CCOc1ccc(N(CC(=O)Nc2cccnc2)S(=O)(=O)c2ccc(C)cc2)cc1,0,16*,0,2,-20
O=C(Nc1ccc2ccccc2c1)c1cnccn1,-6,-12,-4,-5,0
Nc1ccc(C(=O)N/N=C\C=C\c2ccc([N+](=O)[O-])cc2)cc1,-1,15*,6,3,0
COc1ccc(/C=N/NC(=O)c2ccc3nc[nH]c3c2)cc1,-6,15*,-2,-4,9
COc1ccc2cc(CCNC(=O)c3cccc([N+](=O)[O-])c3)c(=O)[nH]c2c1,16,-1,-2,4,-5
O=C(COC(=O)c1ccc(Cl)c(S(=O)(=O)N2CCN(c3ccc(F)cc3)CC2)c1)Nc1cccc(Cl)c1,37,25*,1,-1,-10
COc1ccccc1NC(=S)N(Cc1ccccc1)Cc1ccccn1,4,13*,1,-5,0
COc1cccc(C(=O)Nc2cccc(NC(=O)c3cccs3)c2)c1,6,17*,-2,3,-2
c1ccc(C2CCC3(CC2)CCC3NCc2cccs2)cc1 (configuration not stated),·,·,-4,-6,14
